Laboratory results as given in PubChem BioAssay AID651681 (Broad Institute, 2012).
Activity calls are given as the source filed them.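 The calls were made as follows: active = compound with fitted CDK2 half-maximal potency at or below twice its top tested dose; inconclusive = flat curve near 30 to 70% inhibition, or poor fit; inactive = the rest.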

Target: Cyclin-dependent kinase 2 (Homo sapiens) + Cyclin-A2 (Homo sapiens) (UniProt P20248+P24941)
Assay: blockade of human CDK2 kinase activity – biochemical, dry powder, set 3, selectivity assay for Dyrk1A inhibitor project, dose response (AID 651681)

Chain of Cyclin-dependent kinase 2 (Homo sapiens) + Cyclin-A2 (Homo sapiens) (P20248 whole entry, looked up, one chain of several): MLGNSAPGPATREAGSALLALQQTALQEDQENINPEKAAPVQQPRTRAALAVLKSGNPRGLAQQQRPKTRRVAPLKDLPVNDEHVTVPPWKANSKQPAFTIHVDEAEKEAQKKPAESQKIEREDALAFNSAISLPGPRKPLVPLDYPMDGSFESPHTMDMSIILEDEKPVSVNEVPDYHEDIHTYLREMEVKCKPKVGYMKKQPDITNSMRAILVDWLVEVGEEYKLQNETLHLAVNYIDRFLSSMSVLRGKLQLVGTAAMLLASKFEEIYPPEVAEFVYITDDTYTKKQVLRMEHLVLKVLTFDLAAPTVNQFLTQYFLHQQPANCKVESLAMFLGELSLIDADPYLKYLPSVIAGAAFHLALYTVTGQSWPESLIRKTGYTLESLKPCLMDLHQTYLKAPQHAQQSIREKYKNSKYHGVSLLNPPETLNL

COc1ccc2c(c1)[nH]c1c(C)nccc12
outcome: inactive
